# According to PubChem BioAssay AID1671189 (National Center for Advancing Translational Sciences (NCATS), 2021):
# Hit rate of the full screen: of about 1,100 compounds, about 70 (6%) were called active. Where a call stands in place of a potency, no number is given. Not shown: some 22% with an inconclusive outcome. Calls follow the shape of the dose curve; as a rule, active = well fitted curve in the direction sought with a large enough effect; inconclusive = small, poorly fitted or top-dose-only effect, or another doubt; inactive = no such curve, though single readings can be large or run the other way. This excerpt belongs to a sample that is enriched for actives.
# Molecular target: Polyunsaturated fatty acid lipoxygenase ALOX12 (Homo sapiens) (UniProt P18054)
# Sequence (P18054 whole entry, looked up): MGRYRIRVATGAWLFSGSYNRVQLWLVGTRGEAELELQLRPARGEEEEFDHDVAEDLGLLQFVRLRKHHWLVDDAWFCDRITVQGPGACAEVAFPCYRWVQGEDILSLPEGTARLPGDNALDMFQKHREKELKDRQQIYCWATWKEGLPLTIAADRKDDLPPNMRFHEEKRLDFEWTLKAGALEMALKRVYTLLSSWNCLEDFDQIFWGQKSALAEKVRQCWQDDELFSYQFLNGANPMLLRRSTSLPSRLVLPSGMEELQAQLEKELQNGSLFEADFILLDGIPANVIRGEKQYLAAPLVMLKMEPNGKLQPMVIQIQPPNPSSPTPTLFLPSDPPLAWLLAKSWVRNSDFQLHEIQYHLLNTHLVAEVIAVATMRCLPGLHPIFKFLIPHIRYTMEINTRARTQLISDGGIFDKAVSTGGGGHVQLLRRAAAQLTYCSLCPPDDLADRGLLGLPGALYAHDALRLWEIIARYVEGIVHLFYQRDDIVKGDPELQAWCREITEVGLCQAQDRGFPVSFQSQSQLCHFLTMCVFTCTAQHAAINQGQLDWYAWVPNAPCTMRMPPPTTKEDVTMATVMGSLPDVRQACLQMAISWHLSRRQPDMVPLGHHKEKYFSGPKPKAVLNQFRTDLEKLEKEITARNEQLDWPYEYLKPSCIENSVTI
# Assay: Confirmatory qHTS assay for inhibitors of human arachidonate 12S-lipoxygenase (ALOX12): Round 2
# Conditions: purified human 12-LOX, xylenol orange absorbance; series mostly up to 125 µM
# In short: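 Activity was measured as hydroperoxide formation via ferrous/xylenol orange, taking the 573 nm to 405 nm absorbance ratio. Reaction: 40 uM arachidonic acid, 30 min at room temperature, after 15 min compound preincubation with 150 nM enzyme, pH 7.0 Hepes buffer.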
# Potency is read from the fitted curve at half-maximal effect.
row,SMILES,Potency
1,OCC1CN(Cc2ccc(Cl)cc2)CC12CCNCC2 (stereo unspecified),inactive
2,CCNC(=O)N[C@@H]1C=C[C@@H](c2c(C)nn(-c3ccc(OC)cc3)c2C)C1,inactive
3,CC(=O)NC(c1cccs1)c1cc(Cl)c2cccnc2c1O (stereo unspecified),3.06 µM (active)
4,O=Cc1ccc(-c2ccc(O)cc2)cc1,inactive
5,CN1CC(=O)N(C2CCCNCC2)Cc2c(NCc3cccs3)ncnc21 (stereo unspecified),inactive
6,CCOC(=O)N1CCC(NC)CC1,inactive
7,CC(C)Nc1oc(-c2cccc3ccccc23)nc1C#N,inactive
8,COc1ccccc1C(=O)N1CCn2c(nnc2C2CCNCC2)C1,inactive
9,Cn1nc(C2CCCN2)c2c(C(=O)NCc3cccs3)cc(C3CC3)nc21 (stereo unspecified),inactive
10,CCC(=O)NC(c1cc(Cl)c2cccnc2c1O)C(C)C (stereo unspecified),10.9 µM (active)
11,COc1cccc(N2C(=O)NC(=NC3CCCC3)C23CCCN(CC2CC2)C3)c1 (stereo unspecified),inactive
12,COc1ccc(-c2noc([C@@H]3Cc4nc[nH]c4CN3C(=O)NC3CCCCC3)n2)cc1,10 µM (active)
13,O=C(Nc1ccc(-c2cccc(F)c2)cc1)C1CCCN1Cc1cnc[nH]1 (stereo unspecified),inactive
14,O=C(c1ccccc1F)N1CCn2c(nnc2C2CCNCC2)C1,inactive
15,NC(=O)c1cccc(CN2CCC3(CC2)Cc2ccccc2N(C(=O)c2ccc(Cl)cc2)C3)c1,22.1 µM (active)
16,CN1CC(=O)N(C2CCNCC2)Cc2c1ncnc2N1CCc2ccccc2C1,inactive

row,SMILES,Potency
1,CN(C)CCCC(=O)N1Cc2ccccc2CC2(CCCCN2CC2CCNCC2)C1 (stereo unspecified),inactive
2,O=Cc1ccccc1-c1ccc(O)cc1,inactive
3,O=c1n(-c2cccc(Cl)c2)nc2n1CCN([S+](=O)([O-])c1cccs1)C2,inactive
4,COc1ccc(N=C2S[C@H]3[C@H]([C@@H](O)[C@H](O)C[C@@H]3C(N)=O)N2CC2CCCCC2)cc1,inactive
5,CCCCc1ncc(-c2nccn2C2CCNC2)[nH]1 (stereo unspecified),inactive
6,C=CCNc1oc(-c2cccc3ccccc23)nc1C#N,inactive
7,CCOC(=O)c1c(NC(=O)CSc2nnnn2-c2ccc(OC)cc2)sc(C)c1C,inactive
8,O=C(O)CCC(=O)N1Cc2ccccc2CC2(CCCN2CC2CCNC2)C1 (stereo unspecified),inactive
9,COc1ccc(CN2CCCC23Cc2ccccc2CNC3=O)c(O)c1 (stereo unspecified),inactive
10,Cc1ccc(NC(=O)N2Cc3[nH]cnc3C[C@H]2c2nc(-c3ccc4ccccc4c3)no2)cc1,inactive
11,Cc1nc(N2CCC(C(=O)NCc3ccc(C(C)C)cc3)CC2)cc(C(F)(F)F)n1,inactive
12,CNCc1ccccc1OC(F)(F)F,inactive
13,CC(=O)Nc1ccc(CN2CCC(c3nc4ccc(C)cc4c(=O)[nH]3)CC2)cc1,inactive
14,COc1ccc(CNc2ncnc3c2CN(C2CCCNC2)C(=O)CN3C)cc1 (stereo unspecified),inactive
15,Cc1cc(C(=O)N2CCC(F)CC2)c2c(C3CCCN3)noc2n1 (stereo unspecified),inactive
